Measured values: PubChem BioAssay (NCI)
This is part of a sample that, as a whole, favours compounds with a hit. Of some 79,000 tested, about 15% had one in any assay. Values without a mark were called inactive. Rule as the data show it: active = growth inhibition above about 70%; inactive = the rest.

assay: NCI Yeast Anticancer Drug Screen. Data for the sgs1 mgt1 strain (AID 161);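 also: 0% = growth of cultures given vehicle only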; settings: S. cerevisiae sgs1 mgt1 strain, at 50.0 µM, stronger effect = higher value
Outline: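 Mutant yeast exposed to compound; growth scored against vehicle-only wells.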

SMILES | growth inhibition [%]
S=C(NCc1ccccc1)Nc1ncn[nH]1 | -5.8
Nc1cc(N)nc(S(=O)(=O)O)n1 | -4.7
c1ccc2c3nnc(c2c1)SCCSCCCSCCS3 | -2.2
C/C=C1\CN2CCc3c([nH]c4ccccc34)C2CC1CC(=O)N(C)C (stereo not given) | -20.6
O=C(Nc1ccccc1)OCC#CCOC(=O)Nc1ccccc1 | 17.6
CC1(C)C2CCC1(C)C1(C2)OC(CCl)CS1 (stereo not given) | 14.1
C/C(CC(=O)Nc1cccc([N+](=O)[O-])c1)=N\NC(=O)CC#N | 0.55
Cn1cnc([N+](=O)[O-])c1Sc1nc2ccccc2[nH]1 | -12.2
COC1OC2COC(C2O)C1OS(=O)(=O)c1ccc(C)cc1 (stereo not given) | 9.2
COc1cc2c(cc1OC)C(=O)Cc1ccc3c(c1CN(C)CC2)OCO3 | -21.7
O=S(=O)(Nc1ccc(C(F)(F)F)cc1)c1ccc(F)cc1 | 26
CC(C)C1CCC(C)(C(N)=O)C1 (stereo not given) | -1.3
Nc1ccc(C(=O)Nc2ccc(C(=O)Nc3ccc4c(O)cc(S(=O)(=O)O)cc4c3)cc2)cc1 | -4.6
CCOC(=O)NC(=O)c1cn(CCCCCOC(=O)NCCCCCCNC(=O)OCCCCCn2cc(C(=O)NC(=O)OCC)c(=O)[nH]c2=O)c(=O)[nH]c1=O | 12.6
O=C1c2ccccc2C(=O)c2c1c([N+](=O)[O-])c1c(c2[N+](=O)[O-])OCO1 | 21.8
O=C(COc1cccc(Cl)c1)Nc1ccccc1 | 7.85
CCOc1ccc(-c2cc(-c3ccc(OCC)cc3)cc(-c3ccc(OCC)cc3)c2)cc1 | 1.3
Cc1ccc(CCOC(=O)Nc2ccccc2)cc1 | -3.25
Cc1c(C2(c3cc(C(C)C)c(O)c(CN(CC(=O)O)CC(=O)O)c3C)OS(=O)(=O)c3ccccc32)cc(C(C)C)c(O)c1CN(CC(=O)O)CC(=O)O | -1.75
COc1ccc(CC2c3cc(OC)c(OC)cc3CCN2C(=O)OCc2ccccc2)cc1OC (stereo not given) | 2.35

SMILES | growth inhibition [%]
Cc1ccc(S(=O)(=O)OCC2CCC(=O)N2)cc1 (stereo not given) | 0.5
Cc1cc2c(=O)cc(-c3ccc(O)cc3)oc2c(C(=O)O)c1C | 14.3
COC(=O)C(Cc1ccccc1)NC(=O)C1CSC(C)(C)N1C=O (stereo not given) | 21.6
COC(=O)C1(CCC(C)=O)CCC(C)C1=O (stereo not given) | 1.2
Cn1c(=O)oc2cc(Br)ccc21 | -3.1
COc1ccc(C(=O)C2CCC(C(=O)O)C2)cc1 (stereo not given) | -5.35
CC(=O)[O][Ga]([Br])[O]C(C)=O | 12.3
CC(=O)Oc1cc(C)c(OC(C)=O)cc1C | 3.1
O=C(OC1(c2ccccc2)OC(=O)c2ccccc21)c1ccccc1C(=O)c1ccccc1 (stereo not given) | -12.1
CC(=O)Nc1ccc(-c2nnc(SCC(=O)Nc3cccc(C)c3)o2)cc1 | 32
COc1ccccc1N=Nc1c(-c2ccccc2)nn(C(=O)CC(=O)Nc2cccc(C)c2)c1-c1ccccc1 | 4.9
COC=C(C(=O)OC)C(=O)OC | 0.5
OCC1(CO)CCC=CO1 | 2.5
NC(=O)C(CCc1ccccc1)(CCc1ccccc1)c1ccc2ccccc2c1 | -2.85
O=C1CS(=O)(=O)C2(CCCCC2)C(=O)N1 | -12.2
O=C(O)/C=C/c1ccc(C(NC(=O)N2C(=O)C=CC2=O)NC(=O)N2C(=O)C=CC2=O)cc1 | 42.3
CC(=O)NCCC1CN(C(=O)/C=C/I)c2ccccc21 (stereo not given) | 4.55
CCCCCCOCC(=O)O | -7.25
O=C(NCCCCN1CCCC1)C(c1cc2ccccc2s1)C1CCCCC1 (stereo not given) | 42.2
Cc1c2cc3c(c1O)C(=O)CC(O3)c1ccc(O)c(c1)-c1cccc(c1O)C(=O)OCC1OC(O2)C(O)C(O)C1O (stereo not given) | 32

assay: NCI Yeast Anticancer Drug Screen. Data for the cln2 rad14 strain (AID 165);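 also: 0% = growth equal to vehicle treated cultures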; settings: S. cerevisiae cln2 rad14 strain, at 50.0 µM, stronger effect = higher value
Outline: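 The screen exposed genetically defined yeast (cln2 rad14) to test compounds and scored growth inhibition relative to vehicle-treated controls.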

SMILES | growth inhibition [%]
S=C(NCc1ccccc1)Nc1ncn[nH]1 | -22.9
Nc1cc(N)nc(S(=O)(=O)O)n1 | -25.9
c1ccc2c3nnc(c2c1)SCCSCCCSCCS3 | -5.25
C/C=C1\CN2CCc3c([nH]c4ccccc34)C2CC1CC(=O)N(C)C (stereo not given) | -1
O=C(Nc1ccccc1)OCC#CCOC(=O)Nc1ccccc1 | -60.5
CC1(C)C2CCC1(C)C1(C2)OC(CCl)CS1 (stereo not given) | 4.3
C/C(CC(=O)Nc1cccc([N+](=O)[O-])c1)=N\NC(=O)CC#N | 12.1
Cn1cnc([N+](=O)[O-])c1Sc1nc2ccccc2[nH]1 | 3.65
COC1OC2COC(C2O)C1OS(=O)(=O)c1ccc(C)cc1 (stereo not given) | -46.1
COc1cc2c(cc1OC)C(=O)Cc1ccc3c(c1CN(C)CC2)OCO3 | 2.7
O=S(=O)(Nc1ccc(C(F)(F)F)cc1)c1ccc(F)cc1 | 15.9
CC(C)C1CCC(C)(C(N)=O)C1 (stereo not given) | -23.4
Nc1ccc(C(=O)Nc2ccc(C(=O)Nc3ccc4c(O)cc(S(=O)(=O)O)cc4c3)cc2)cc1 | -34.3
CCOC(=O)NC(=O)c1cn(CCCCCOC(=O)NCCCCCCNC(=O)OCCCCCn2cc(C(=O)NC(=O)OCC)c(=O)[nH]c2=O)c(=O)[nH]c1=O | 21.9
O=C1c2ccccc2C(=O)c2c1c([N+](=O)[O-])c1c(c2[N+](=O)[O-])OCO1 | -0.15
O=C(COc1cccc(Cl)c1)Nc1ccccc1 | -17.1
CCOc1ccc(-c2cc(-c3ccc(OCC)cc3)cc(-c3ccc(OCC)cc3)c2)cc1 | -7.2
Cc1ccc(CCOC(=O)Nc2ccccc2)cc1 | -13.1
Cc1c(C2(c3cc(C(C)C)c(O)c(CN(CC(=O)O)CC(=O)O)c3C)OS(=O)(=O)c3ccccc32)cc(C(C)C)c(O)c1CN(CC(=O)O)CC(=O)O | 24.7
COc1ccc(CC2c3cc(OC)c(OC)cc3CCN2C(=O)OCc2ccccc2)cc1OC (stereo not given) | 19.6

SMILES | growth inhibition [%]
Cc1ccc(S(=O)(=O)OCC2CCC(=O)N2)cc1 (stereo not given) | -3.15
Cc1cc2c(=O)cc(-c3ccc(O)cc3)oc2c(C(=O)O)c1C | 24.8
COC(=O)C(Cc1ccccc1)NC(=O)C1CSC(C)(C)N1C=O (stereo not given) | 3.05
COC(=O)C1(CCC(C)=O)CCC(C)C1=O (stereo not given) | 0.2
Cn1c(=O)oc2cc(Br)ccc21 | 18.9
COc1ccc(C(=O)C2CCC(C(=O)O)C2)cc1 (stereo not given) | -6.35
CC(=O)[O][Ga]([Br])[O]C(C)=O | 14.4
CC(=O)Oc1cc(C)c(OC(C)=O)cc1C | -1.85
O=C(OC1(c2ccccc2)OC(=O)c2ccccc21)c1ccccc1C(=O)c1ccccc1 (stereo not given) | 3.45
CC(=O)Nc1ccc(-c2nnc(SCC(=O)Nc3cccc(C)c3)o2)cc1 | 24
COc1ccccc1N=Nc1c(-c2ccccc2)nn(C(=O)CC(=O)Nc2cccc(C)c2)c1-c1ccccc1 | 5.65
COC=C(C(=O)OC)C(=O)OC | 0.2
OCC1(CO)CCC=CO1 | 10.7
NC(=O)C(CCc1ccccc1)(CCc1ccccc1)c1ccc2ccccc2c1 | 6.6
O=C1CS(=O)(=O)C2(CCCCC2)C(=O)N1 | -42.1
O=C(O)/C=C/c1ccc(C(NC(=O)N2C(=O)C=CC2=O)NC(=O)N2C(=O)C=CC2=O)cc1 | 15.7
CC(=O)NCCC1CN(C(=O)/C=C/I)c2ccccc21 (stereo not given) | 37.7
CCCCCCOCC(=O)O | -19.8
O=C(NCCCCN1CCCC1)C(c1cc2ccccc2s1)C1CCCCC1 (stereo not given) | 4.25
Cc1c2cc3c(c1O)C(=O)CC(O3)c1ccc(O)c(c1)-c1cccc(c1O)C(=O)OCC1OC(O2)C(O)C(O)C1O (stereo not given) | 34.5
